This is a sample that favours compounds with a hit; in the whole collection about 3.2% have one here.
PrPC surface inh: inhibitors of human cell surface prion protein PrPC, primary screen, cell-based, TR-FRET | 0.43% of 370,000 active | AID 720596, 2013 | TR-FRET read-out | Major prion protein (Homo sapiens), P04156 | inhibition, % at 13.8 µM; in the data active = inhibition above about 24%
GDH-TPI counter-1: GDH-TPI coupling enzyme inhibitors, primary screen, artefact control for M. tuberculosis FBA inhibitor project, biochemical, absorbance, full deck. GDH-TPI coupled enzyme counterscreen, NADH absorbance. inhibition, % at 4.8 µM. 1.2% of 360,000 active; in the data active = inhibition above about 30%
FBA Mtb inh: Mtb FBA enzyme inhibitors, primary screen, biochemical, fluorescence, strain H37Rv | Fructose-bisphosphate aldolase (Mycobacterium tuberculosis (strain ATCC 25618 / H37Rv)), … | purified M. tuberculosis FBA, fluorescence read-out | inhibition, % at 1 µM | 2.3% of 360,000 active | AID 588726, 2011
TcdB inh: TcdB glycohydrolase inhibitors, primary screen, biochemical, single point, plate reader; Toxin B (Clostridioides difficile), P18177; TcdB glycohydrolase enzymatic assay; inhibition, % at 9.99 µM; 0.24% of 350,000 active; AID 652162, 2013; in the data active = inhibition above about 10%
Y pestis TopoI: Yersinia pestis topoisomerase I inhibitors, primary screen, biochemical, cleavage product accumulation, plate reader, single point. DNA topoisomerase I (Yersinia pestis CO92). Y. pestis Topo-I cleavage product accumulation. activity, % at 10 µM. 0.064% of 360,000 active; in the data active = activity above about 50%, passing the limit was not always enough
Mtb FBA inh conf: M. tuberculosis aldolase blockers, biochemical, fluorescence, strain H37Rv, confirmation; inhibition, % at 1 µM; 78% of 5,600 active; shares compounds with FBA Mtb inh; purified M. tuberculosis FBA, fluorescence read-out; AID 651616, 2012
GDH-TPI counter-2: GDH-TPI coupling enzyme inhibitors, artefact control for M. tuberculosis FBA inhibitor project, biochemical, fluorescence, high throughput | shares compounds with FBA Mtb inh | AID 652141, 2013 | inhibition, % at 1 µM | 81% of 5,600 active | GDH-TPI coupled enzyme counterscreen; in the data active = inhibition above about 10%
Each line names hits and unclear results; the compound was inactive in the other large screens (follow-up assays come after a bar, where shown). Cut-off read from the data, not from the text of the source, unless noted: active = inhibition above about 27%; inactive = the rest.

COCCCNC(=O)/C(C#N)=C/c1c(N2CCN(c3ccc(OC)cc3)CC2)nc2c(C)cccn2c1=O	none
C/C=C/c1cnc2c(c1)C(=O)N([C@@H](C)CO)C[C@H](C)[C@H](CN(C)Cc1ccc(F)cc1)O2	none (no result: PrPC surface inh, GDH-TPI counter-1, FBA Mtb inh, Y pestis TopoI)
CCOc1ccc(/C=N/n2cc(-c3ccccc3)[nH]c2=S)cc1	FBA Mtb inh 67 | Mtb FBA inh conf 89 | GDH-TPI counter-2 80
N#Cc1nc(-c2cccc3ccccc23)oc1N1CCCCC1	none (no result: TcdB inh)
COc1ccc(/C=N/n2cnc3c([nH]c4ccc(F)cc43)c2=O)cc1CN1CCCC1	none
Cc1cccc(C(=O)Nc2cc(=O)n(C)c(=O)n2C)c1	none
O=C1CCCC2=C1C(c1ccco1)Nc1ccc3ccccc3c12 (configuration not stated)	FBA Mtb inh 95.1 (no result: TcdB inh) | Mtb FBA inh conf 109.9 | GDH-TPI counter-2 76.5
CCCCCn1c2c(c(=N)c3ccccc31)CCC2	none
O=C(O)c1ccccc1NC(=O)N1CCOCC1	FBA Mtb inh 32 | Mtb FBA inh conf 112 | GDH-TPI counter-2 90
CCOC(=O)c1cnn2c(C)cc(-c3ccccc3)nc12	FBA Mtb inh 53.7 (no result: TcdB inh) | Mtb FBA inh conf active | GDH-TPI counter-2 active
CC(C)CCNC(=O)c1cc(-c2ccco2)nc2ccccc12	FBA Mtb inh 111 (no result: TcdB inh) | Mtb FBA inh conf active | GDH-TPI counter-2 active
Cc1c(OCC(=O)C(C)(C)C)ccc2c3c(c(=O)oc12)CCCC3	none
O=C(Nc1ncc(Cc2ccccc2)s1)C1=NCCN1	FBA Mtb inh 65 | Mtb FBA inh conf 93 | GDH-TPI counter-2 77
COc1ccc2oc(C(=O)NC3(C)CCS(=O)(=O)C3)c(C)c2c1 (configuration not stated)	FBA Mtb inh 39.5 | Mtb FBA inh conf active | GDH-TPI counter-2 active
O=C(NCc1ccco1)c1cc2nc(-c3cccs3)cc(C(F)(F)F)n2n1	FBA Mtb inh 37.0 (no result: TcdB inh) | Mtb FBA inh conf inactive | GDH-TPI counter-2 inactive
Cc1ccc2nc(-c3ccc(O)cc3)c(Nc3ccc4c(c3)OCCO4)n2c1	FBA Mtb inh 36 | Mtb FBA inh conf active | GDH-TPI counter-2 162
O=S(=O)(c1ccc2ccccc2c1)N1C=CC(C(F)(F)F)=NCC1	FBA Mtb inh 86 | Mtb FBA inh conf inactive | GDH-TPI counter-2 inactive
CCN(C(=O)COC(=O)c1nccnc1N)c1cccc2ccccc12	FBA Mtb inh 63 | Mtb FBA inh conf 109 | GDH-TPI counter-2 80
O=C(O)C1CCN(S(=O)(=O)c2cccs2)CC1	FBA Mtb inh 31.6 | Mtb FBA inh conf 57.2 | GDH-TPI counter-2 36.3
CCN1CCCC1CNC(=O)c1cc2c(OC)cccc2[nH]1 (configuration not stated)	FBA Mtb inh 30.3 | Mtb FBA inh conf 61.1 | GDH-TPI counter-2 34.0
O=C(Nc1ccc2c(c1)OCO2)N[C@H]1C=C[C@@H](CC(=O)N2CCN(c3ccccc3)CC2)O[C@@H]1CO	none (no result: PrPC surface inh, GDH-TPI counter-1, FBA Mtb inh, Y pestis TopoI)
C/C=C/c1ccc2c(c1)O[C@H](CN(C)C(=O)c1cccc(F)c1)[C@@H](C)CN([C@H](C)CO)S2(=O)=O	none (no result: PrPC surface inh, GDH-TPI counter-1, FBA Mtb inh, Y pestis TopoI)
C[C@@H]1CN([C@H](C)CO)C(=O)c2cccc(NC(=O)c3ccc(-c4nccs4)cc3)c2O[C@H]1CN(C)S(=O)(=O)c1ccc(F)cc1	none (no result: PrPC surface inh, GDH-TPI counter-1, FBA Mtb inh, Y pestis TopoI)
C[C@@H]1CN([C@H](C)CO)S(=O)(=O)c2ccc(C#Cc3ccccc3)cc2O[C@@H]1CN(C)C(=O)Cc1ccccn1	none (no result: PrPC surface inh, GDH-TPI counter-1, FBA Mtb inh, Y pestis TopoI)
C[C@@H]1CN([C@@H](C)CO)C(=O)c2cc(C#C[C@@H](C)O)cnc2O[C@@H]1CN(C)C(=O)c1ccccc1	none (no result: PrPC surface inh, GDH-TPI counter-1, FBA Mtb inh, Y pestis TopoI)
COc1ccc2oc(=O)c(-c3nc(C)cs3)cc2c1	FBA Mtb inh 35.1 (no result: TcdB inh) | Mtb FBA inh conf 110.7 | GDH-TPI counter-2 78.2

Screens (PubChem BioAssay)
